This is an account of results in PubChem BioAssay (EPA / NIEHS).

Values joined by “and” are separate entries in the source; they are usually repeats but may differ in a detail not shown here. Equal values may be shown once. Records with an inconclusive call do not appear. Active and inactive are the calls of the source. How the source made its calls, unless noted: active means hit-call score of the fitted dose curve at least 0.9, where 1 is the maximum; inactive means score below 0.9.

Sequence of Luciferin 4-monooxygenase (Photinus pyralis) (P08659 whole entry, looked up): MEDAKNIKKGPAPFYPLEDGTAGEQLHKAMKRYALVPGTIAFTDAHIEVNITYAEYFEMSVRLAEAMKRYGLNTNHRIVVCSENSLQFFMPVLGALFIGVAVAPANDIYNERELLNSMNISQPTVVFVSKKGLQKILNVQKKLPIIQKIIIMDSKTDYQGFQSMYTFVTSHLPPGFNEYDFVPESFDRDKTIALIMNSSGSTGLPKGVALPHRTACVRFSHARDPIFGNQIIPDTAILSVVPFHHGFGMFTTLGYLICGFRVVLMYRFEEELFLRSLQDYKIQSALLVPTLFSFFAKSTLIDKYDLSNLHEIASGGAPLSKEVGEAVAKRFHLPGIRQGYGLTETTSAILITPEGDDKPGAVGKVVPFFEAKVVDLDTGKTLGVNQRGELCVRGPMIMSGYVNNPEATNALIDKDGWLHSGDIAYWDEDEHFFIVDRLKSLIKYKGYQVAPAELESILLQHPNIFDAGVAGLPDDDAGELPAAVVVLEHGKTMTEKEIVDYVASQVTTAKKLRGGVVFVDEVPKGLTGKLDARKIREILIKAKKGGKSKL

In the first test the test system is Thyroperoxidase (TPO), gene 54314. Briefly: CCTE_Simmons_AUR_rTPO: CCTE's Amplex UltraRed Assay for Thyroperoxidase (TPO) Inhibition, Simmons Lab (AID 2283662; active means hit-call score of the fitted dose curve at least 0.9, where 1 is the maximum;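 on AC50: potency for loss of signal meaning inhibition of peroxidase activity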). The essentials: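 Cell-free peroxidase activity assay using rat thyroid gland microsomes with excess H2O2 (300 uM) and 25 uM Amplex UltraRed. Compounds tested from 5 nM to 87.5 uM; fluorescence measured after 30 min at 37C, analysed relative to DMSO baseline.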
Turning to `CCOP(=S)(OCC)O/N=C(\C#N)c1ccccc1`, the AC50 was 20.7 µM (active). On to `N#CCC#N`, for which the AC50 was 7.66 µM (active).

`O=C(CCl)Nc1ccccc1`: the AC50 is 16 µM (active). With `O=C(CBr)c1ccc(O)cc1`, the AC50 is 6.82 µM (active) and 5.72 µM (active). Regarding `CCCSP(=S)(OCC)Oc1ccc(SC)cc1` (configuration not stated), the outcome was inactive.

Read-out in another test: not listed separately
Briefly: CEETOX_H295R_MTT_cell_viability: Viability Assessment in the CeeTox HT-H295R MTT Assay (AID 2283718).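 On AC50: curve fitted both ways so AC50 may mark viability loss or gain.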 The procedure, abridged: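 MTT reduction (0.5 mg/ml, 4 h at 37 C; absorbance at 570 and 650 nm) gave viability as background-corrected percent change versus controls. H295R cells had 48 h forskolin (10 uM) prestimulation, then 48 h chemical exposure at 0.1% DMSO.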
As for `OC(Cc1ccccc1Cl)(Cn1[nH]cnc1=S)C1(Cl)CC1` (configuration not stated), the call was inactive. Take `CCOP(=S)(OCC)O/N=C(\C#N)c1ccccc1`: the outcome was inactive.

Take `CC(C)(COCC1CO1)COCC1CO1` (configuration not stated): the outcome was inactive. For the compound `O=[N+]([O-])c1ccc(Nc2ccccc2)cc1`, the outcome was inactive.

Regarding `CCOP(=O)(OCC)OC(=CCl)c1ccc(Cl)cc1Cl`, the compound was classed as inactive. On to `O=S1OC[C@@H]2[C@H](CO1)[C@]1(Cl)C(Cl)=C(Cl)[C@@]2(Cl)C1(Cl)Cl` (some centres not stated), for which the compound was classed as inactive. As for `Oc1cccc(-c2ccccc2)c1`, the call was inactive. `Cc1cc(Cl)ccc1O`: the call was inactive. For the compound `OC[P+](CO)(CO)CO`, the AC50 was 2.83 µM (active). On to `OC(Cc1ccccc1Cl)(Cn1cncn1)C1(Cl)CC1` (configuration not stated), for which the outcome was inactive. Regarding `C[C@]12CC[C@@H](O)C[C@@H]1CC[C@@H]1[C@@H]2CC[C@]2(C)C(=O)CC[C@@H]12`, the outcome was inactive. In the case of `CC(C)(C)c1cc([N+](=O)[O-])cc(C(C)(C)C)c1O`, the result was inactive. Take `Cc1cc(C(C)(C)c2ccc(O)c(C)c2)ccc1O`: the compound was called inactive. For the compound `c1cc[c]([Sb]([c]2ccccc2)[c]2ccccc2)cc1`, the AC50 is 37.6 µM (active). Take `Cc1ccccc1OP(=O)(Oc1ccccc1C)Oc1ccccc1C`: the outcome was inactive. `CCCSP(=S)(OCC)Oc1ccc(SC)cc1` (configuration not stated): the compound was called inactive.

On to `CCC[CH2][Sn]([Cl])([Cl])[CH2]CCC`, for which the compound was classed as inactive.

With `CCOCn1c(-c2ccc(Cl)cc2)c(C#N)c(Br)c1C(F)(F)F`, the AC50 is 3.79 µM (active). Regarding `CCCCCCCCCCCCN(C)C`, the call was inactive. On to `Cc1cc(Cl)ccc1N`, for which the compound was classed as inactive. As for `CC(C)=CC1C(C(=O)OCc2cccc(Oc3ccccc3)c2)C1(C)C` (configuration not stated), the AC50 is 9.92 µM (active). Take `Oc1c(Br)cc(Br)cc1Br`: the AC50 was 93.6 µM (active).

The next test addresses Luciferin 4-monooxygenase (Photinus pyralis) (UniProt P08659). The test is described as follows: CCTE_Simmons_QuantiLum_inhib_2: CCTE's Firefly Luciferase Inhibition Assay, Simmons Lab (AID 2283767; active means hit-call score of the fitted dose curve at least 0.9, where 1 is the maximum;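 on AC50: potency for inhibitors that lower luciferase luminescence relative to DMSO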). The procedure, abridged:
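Recombinant firefly luciferase (5 ng/well, 200 mM potassium phosphate with 1 mg/ml BSA) was exposed to 8 concentrations from 5 nM to 87.5 uM (final, 0.5% DMSO) for 30 min at 37C in the dark. Loss of luminescence versus DMSO was read after injecting D-luciferin/ATP-analogue reagent.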
Turning to `CCOP(=S)(OCC)O/N=C(\C#N)c1ccccc1`, the AC50 was 70 µM (active).

For `N#CCC#N`, the compound was called inactive.

For the compound `O=C(CCl)Nc1ccccc1`, the compound was called inactive.

For `O=C(CBr)c1ccc(O)cc1`, the compound was classed as inactive.

Take `CCCSP(=S)(OCC)Oc1ccc(SC)cc1` (configuration not stated): the result was inactive.
